Assay outcomes as filed in PubChem.
697 NFkB inh = inhibitors of the PMA/ionomycin-induced NF-kB reporter in 697 B cells | inhibition, % at 4 µM | 0.33% of 330,000 active | 697 B-cell NF-kB luciferase reporter, 16 h | AID 435022; in the data active = inhibition above about 35%
Gli-Sufu antag = Gli-Sufu pathway antagonism; Sufu-KO-LIGHT fibroblasts, Gli luciferase reporter luminescence; AID 588413; inhibition, % at 5 µM; 0.74% of 340,000 active;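 active = inhibition above about 55%, limit read from the data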;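 also: 0% = DMSO-treated cells and 100% = wells with medium but no cells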
CSC inhib = blocks cancer stem cells | cancer stem cell-like cells viability, luminescence | AID 2717 | inhibition, % at 7.5 µM | 1.1% of 300,000 active; in the data active = inhibition above about 75%; tested in HMLE shEcad cells
aSyn 5UTR inh = MLPCN primary screen, SNCA 5' untranslated region; alpha-synuclein 5'UTR reporter, inhibitor activity; inhibition, % (tested at 7.5 µM); 0.82% of 300,000 active; AID 1813; in the data active = inhibition above about 60%;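 also: H4 neuroglioblastoma cells stably carrying SNCA 5'UTR luciferase fusion; 0% = DMSO wells and 100% = positive control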
Mdm2 MdmX PPI = disrupts the human Mdm2-MdmX interaction. 3% of 330,000 active. inhibition, % at 8 µM. O15151+Q00987. AID 485346. SaOS-2 split-luciferase Mdm2/MdmX complementation, luminescence;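 active = inhibition of at least 50% at 8 µM in the primary screen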
Target sequence (O15151 whole entry, looked up): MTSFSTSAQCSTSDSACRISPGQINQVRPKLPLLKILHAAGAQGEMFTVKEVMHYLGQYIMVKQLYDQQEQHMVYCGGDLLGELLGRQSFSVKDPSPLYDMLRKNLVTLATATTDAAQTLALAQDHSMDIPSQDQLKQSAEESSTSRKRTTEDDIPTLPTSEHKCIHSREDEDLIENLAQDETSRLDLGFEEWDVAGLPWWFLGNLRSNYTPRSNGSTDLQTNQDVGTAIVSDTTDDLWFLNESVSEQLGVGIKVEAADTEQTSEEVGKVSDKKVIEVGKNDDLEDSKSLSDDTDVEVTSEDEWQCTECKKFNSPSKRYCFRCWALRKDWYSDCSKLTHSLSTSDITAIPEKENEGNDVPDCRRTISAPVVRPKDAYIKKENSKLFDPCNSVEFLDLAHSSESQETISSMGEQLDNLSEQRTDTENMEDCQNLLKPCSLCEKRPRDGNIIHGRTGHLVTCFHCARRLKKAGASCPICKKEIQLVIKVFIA
Target sequence (Q00987 whole entry, looked up): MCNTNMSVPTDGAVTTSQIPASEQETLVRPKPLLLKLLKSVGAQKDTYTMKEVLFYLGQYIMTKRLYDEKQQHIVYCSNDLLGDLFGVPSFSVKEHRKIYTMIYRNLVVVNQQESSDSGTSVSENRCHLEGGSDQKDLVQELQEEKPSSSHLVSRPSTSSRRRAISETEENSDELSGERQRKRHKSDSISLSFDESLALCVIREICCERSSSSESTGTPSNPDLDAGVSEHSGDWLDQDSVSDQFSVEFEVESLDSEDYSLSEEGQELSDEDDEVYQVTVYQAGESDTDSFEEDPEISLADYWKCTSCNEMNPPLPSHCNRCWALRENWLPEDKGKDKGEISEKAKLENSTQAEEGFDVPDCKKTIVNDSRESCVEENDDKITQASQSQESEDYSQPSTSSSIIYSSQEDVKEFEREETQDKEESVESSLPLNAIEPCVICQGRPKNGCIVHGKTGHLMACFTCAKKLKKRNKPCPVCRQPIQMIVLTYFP
Jurkat NFkB inh = inhibitors of the PMA/ionomycin-induced NF-kB reporter in Jurkat cells. PMA/ionomycin-induced NF-kB luciferase reporter, luminescence. inhibition, % at 4 µM. 0.53% of 330,000 active. AID 435003; in the data active = inhibition above about 50%
Mdm2-MdmX conf = confirmation of human Mdm2/MdmX interaction inhibitors; AID 489028; shares compounds with Mdm2 MdmX PPI; Mdm2-MdmX binding, luminescent assay; 55% of 10,000 active; inhibition, % at 8 µM; in the data active = inhibition above about 40%
FLuc counter = inhibits full-length luciferase, flagging false Mdm2/MdmX hits; SaOS-2 full-length luciferase counterscreen, luminescence; 77% of 6,200 active; inhibition, % at 8 µM; AID 504607; shares compounds with Mdm2 MdmX PPI;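 active = mean inhibition at 8 µM reaching about 37%, which flags the compound as non-specific, limit read from the data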;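 also: p53-null SaOS-2 cells with luciferase driven by a doxycycline-inducible promoter; compound on cells about two nights before reading with doxycycline added after day one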
The depositor's hits bear a star. A selection: hits, their analogues and other compounds. The true share with any hit is near 4.5%.

Results for O=C(Nc1ccc(F)cc1)Nc1ccc(N2CCCC2)c(S(=O)(=O)Nc2ccccc2Cl)c1 ?
697 NFkB inh: -1.1; Gli-Sufu antag: 18.8; CSC inhib: -6.8; aSyn 5UTR inh: 11.4; Mdm2 MdmX PPI: 91.3*; Jurkat NFkB inh: -16.5; Mdm2-MdmX conf: 65.5*; FLuc counter: 20.4

How did CCc1ccc(-c2cc3c(=O)n(CC(=O)NCCN4CCCCC4C)nc(C)n3n2)cc1 (stereo not drawn) do in these assays?
697 NFkB inh: -20.5; Gli-Sufu antag: -2.6; CSC inhib: 80.4*; aSyn 5UTR inh: 4.6; Mdm2 MdmX PPI: 68.3*; Jurkat NFkB inh: -35.2; Mdm2-MdmX conf: 24.6

What do the screens show for `COc1ccc(C[C@H]2CN3C(=NC[C@@H]3C(C)C)N2CCNC(=O)c2ccc(C)c(Br)c2)cc1`?
697 NFkB inh: -6.2; Gli-Sufu antag: 29.7; CSC inhib: 15.6; aSyn 5UTR inh: -2.3; Mdm2 MdmX PPI: 63.5*; Jurkat NFkB inh: 25.7; Mdm2-MdmX conf: 32.1

Results for CN(C)c1ncnc2c1ncn2C1CCCO1 (stereo not drawn) ?
Gli-Sufu antag: -1.6

How did COc1ccc(OC)c2sc(N3CCc4ccccc4C3)nc12 do in these assays?
697 NFkB inh: 5.4; Gli-Sufu antag: -3.5; aSyn 5UTR inh: 14.9; Mdm2 MdmX PPI: -46.2; Jurkat NFkB inh: 1.6

Results for Cc1ccc(C2=NS(=O)(=O)N(C)C(C(=O)N3CCOCC3)=C2)cc1 ?
697 NFkB inh: 7.8; Gli-Sufu antag: -1.2; CSC inhib: -10.1; aSyn 5UTR inh: -22.7; Mdm2 MdmX PPI: -23.2; Jurkat NFkB inh: -3.8

Results for CSc1cccc(NC(=O)CCNS(=O)(=O)c2ccc3[nH]c(=O)oc3c2)c1 ?
697 NFkB inh: -21.5; Gli-Sufu antag: -17.2; CSC inhib: -17.7; aSyn 5UTR inh: 1.6; Mdm2 MdmX PPI: 4.4; Jurkat NFkB inh: 0.4

How did COc1ccc([C@@H]2[C@@H]3C(=O)N(C(C)(C)C)C(=O)[C@@H]3[C@]3(CC(C)C)C(=O)N(c4ccc(C(F)(F)F)cc4)C(=O)N23)cc1 do in these assays?
697 NFkB inh: -13.1; Gli-Sufu antag: 6.0; CSC inhib: -6.1; aSyn 5UTR inh: -3.1; Mdm2 MdmX PPI: 74.0*; Jurkat NFkB inh: 7.8; Mdm2-MdmX conf: 75.7*; FLuc counter: 35.0

Results for Cc1nc(Nc2ccc(Cl)c(Cl)c2)sc1C(=O)Nc1ccccc1 ?
697 NFkB inh: -1.6; Gli-Sufu antag: 19.8; CSC inhib: 88.0*; aSyn 5UTR inh: -41.9; Mdm2 MdmX PPI: 52.1*; Jurkat NFkB inh: -6.6; Mdm2-MdmX conf: 5.7

What do the screens show for `O=C(N/N=C/c1cc(Cl)cc([N+](=O)[O-])c1O)c1ccccc1NS(=O)(=O)c1cccs1`?
697 NFkB inh: -6.6; Gli-Sufu antag: 2.5; CSC inhib: 12.5; aSyn 5UTR inh: -14.4; Mdm2 MdmX PPI: 18.6; Jurkat NFkB inh: -2.2

Results for Cc1cc(C)nc(N2CCCC(C(=O)Nc3cccc(Cl)c3)C2)n1 (stereo not drawn) ?
697 NFkB inh: 9.4; Gli-Sufu antag: -11.9; CSC inhib: -3.5; aSyn 5UTR inh: -3.0; Mdm2 MdmX PPI: 16.6; Jurkat NFkB inh: -3.3

What do the screens show for `CC(C)N(Cc1ccccc1)C(=O)COC(=O)c1cnc(Cl)c(Cl)c1`?
697 NFkB inh: -2.5; Gli-Sufu antag: 1.5; Mdm2 MdmX PPI: 63.4*; Jurkat NFkB inh: -2.6; Mdm2-MdmX conf: 8.9

What do the screens show for `O=C(N/N=C/c1coc2ccc(Cl)cc2c1=O)c1ccncc1`?
697 NFkB inh: 3.5; Gli-Sufu antag: -9.3; CSC inhib: -12.9; aSyn 5UTR inh: -34.4; Mdm2 MdmX PPI: 59.5*; Jurkat NFkB inh: 8.8; Mdm2-MdmX conf: 44.5*; FLuc counter: 63.3*

How did Cc1[nH]c2ccccc2c1C(=O)C(C)OC(=O)c1ccccc1NCCO (stereo not drawn) do in these assays?
697 NFkB inh: -16.9; Gli-Sufu antag: -5.6; CSC inhib: -3.5; aSyn 5UTR inh: 4.9; Mdm2 MdmX PPI: 35.3; Jurkat NFkB inh: 18.3

Results for Cc1c(O)ccc(-c2n[nH]c(C(=O)O)c2-c2nc3ccccc3s2)c1O ?
697 NFkB inh: -25.0; Gli-Sufu antag: 5.7; CSC inhib: -0.4; aSyn 5UTR inh: -22.1; Mdm2 MdmX PPI: 5.3; Jurkat NFkB inh: -0.4

What do the screens show for `Cc1ccc2[nH]c(=O)c3cc(C(=O)N(C)Cc4ccco4)sc3c2c1`?
697 NFkB inh: -6.3; Gli-Sufu antag: 1.0; CSC inhib: 1.0; aSyn 5UTR inh: -51.8; Mdm2 MdmX PPI: 19.0; Jurkat NFkB inh: -11.2

How did Nc1c(C(=O)NCc2ccccc2)c2nc3ccccc3nc2n1CCCN1CCOCC1 do in these assays?
697 NFkB inh: 6.8; Gli-Sufu antag: 14.2; CSC inhib: 31.3; aSyn 5UTR inh: -10.0; Mdm2 MdmX PPI: 17.5; Jurkat NFkB inh: 11.5

What do the screens show for `Cc1cc(C)c2ccc(NN)nc2c1O`?
697 NFkB inh: 19.0; Gli-Sufu antag: 5.7; CSC inhib: 19.7; aSyn 5UTR inh: 3.2; Mdm2 MdmX PPI: 59.2*; Jurkat NFkB inh: -3.4; Mdm2-MdmX conf: 40.6*; FLuc counter: 47.0*

How did O=C(NCc1ccco1)c1cccc2c1C(=O)c1ccc(N3CCC(Cc4ccccc4)CC3)cc1S2(=O)=O do in these assays?
697 NFkB inh: -63.4; Gli-Sufu antag: 18.1; Mdm2 MdmX PPI: 14.6; Jurkat NFkB inh: 4.2

How did O=C(N/N=C(\c1ccccc1)c1ccccn1)c1cccc([N+](=O)[O-])c1 do in these assays?
697 NFkB inh: 8.2; Gli-Sufu antag: 91.3*; CSC inhib: -8.9; aSyn 5UTR inh: 99.0*; Mdm2 MdmX PPI: 79.1*; Jurkat NFkB inh: 47.8; Mdm2-MdmX conf: 66.5*; FLuc counter: 19.6

How did Cc1ccc2c(c1)C(=O)C(=O)N2Cc1ccc(Cl)cc1 do in these assays?
697 NFkB inh: -2.3; Gli-Sufu antag: 19.9; CSC inhib: 40.0; Mdm2 MdmX PPI: 67.7*; Jurkat NFkB inh: 7.8; Mdm2-MdmX conf: 23.6

How did Cc1ccc2c(c1)C(=O)C(=O)N2CCCOc1ccccc1 do in these assays?
697 NFkB inh: 8.0; Gli-Sufu antag: -8.3; CSC inhib: 38.5; aSyn 5UTR inh: -67.5; Mdm2 MdmX PPI: 11.5; Jurkat NFkB inh: -14.1

How did CC12CCC(C)(c3nc4ccccc4nc31)C2(C)C do in these assays?
697 NFkB inh: 1.7; Gli-Sufu antag: 8.3; CSC inhib: 66.2; aSyn 5UTR inh: -4.2; Mdm2 MdmX PPI: 34.2; Jurkat NFkB inh: -1.3
